Like-named read-outs stand apart in the source and are kept apart here.

Common to all, as to design: species or system human, MV4-11 + K-562 + COLO205 + SK-N-BE2 + OVCAR-8
The test system of one assay is ACVR1B. The note with it: read-out: apparent Kd; compound concentrations: 100 nM and 1000 nM (sheet 'Samples'), CATDS: 8.2410499697195994E-2; n = 1.
The next assay deals with ACVR2B. The settings on record: read-out: apparent Kd, n = 1.
The next assay has as its system CSNK1A1. The settings on record: read-out: apparent Kd; compound concentrations: 100 nM and 1000 nM (sheet 'Samples'), CATDS: 3.7842664233860401E-2; n = 1.
Another assay concerns CSNK1D. The note with it: read-out: apparent Kd; compound concentrations: 100 nM and 1000 nM (sheet 'Samples'), CATDS: 5.8055493904437101E-2; n = 1.
The next assay relates to CSNK1E. The settings on record: read-out: apparent Kd; compound concentrations: 100 nM and 1000 nM (sheet 'Samples'), CATDS: 4.09740757969334E-2; n = 1.
A further assay has as its system DDR1. The note with it: read-out: apparent Kd; compound concentrations: 100 nM and 1000 nM (sheet 'Samples'), CATDS: 5.25374061654219E-2; n = 1.
A further assay relates to DDR2. The note with it: read-out: apparent Kd; compound concentrations: 100 nM and 1000 nM (sheet 'Samples'), CATDS: 4.2392371826783903E-2; n = 1.
Another assay concerns GAK. The note with it: read-out: apparent Kd, n = 1.
Another assay relates to MAPK10. The settings on record: read-out: apparent Kd; compound concentrations: 100 nM and 1000 nM (sheet 'Samples'), CATDS: 0.12973795747386199; n = 1.
For the next assay, the system named is MAPK14. The settings on record: read-out: apparent Kd; compound concentrations: 100 nM and 1000 nM (sheet 'Samples'), CATDS: 0.11490787983313; n = 1.
Another assay relates to MAPK8. The note with it: read-out: apparent Kd; compound concentrations: 100 nM and 1000 nM (sheet 'Samples'), CATDS: 3.7066716076187299E-2; n = 1.
Another assay relates to MAPK9. The settings on record: read-out: apparent Kd; compound concentrations: 100 nM and 1000 nM (sheet 'Samples'), CATDS: 0.1157117766231; n = 1.
The subject of a further assay is MAPKAPK2. The settings on record: read-out: apparent Kd; compound concentrations: 100 nM and 1000 nM (sheet 'Samples'), CATDS: 0.100968971541066; n = 1.
In a further assay the test system is PKN3. The settings on record: read-out: apparent Kd; compound concentrations: 100 nM and 1000 nM (sheet 'Samples'), CATDS: 3.6917744645490899E-2; n = 1.
Another assay has as its system PRKD2. The note with it: read-out: apparent Kd; compound concentrations: 100 nM and 1000 nM (sheet 'Samples'), CATDS: 5.3704736783425001E-2; n = 1.
For the next assay, the system named is PRKD3. The settings on record: read-out: apparent Kd; compound concentrations: 100 nM and 1000 nM (sheet 'Samples'), CATDS: 4.4266829697393303E-2; n = 1.
The subject of the next assay is RIPK2. The note with it: read-out: apparent Kd; compound concentrations: 100 nM and 1000 nM (sheet 'Samples'), CATDS: 5.33565185229085E-2; n = 1.
In a further assay the test system is TGFBR1. The note with it: read-out: apparent Kd; compound concentrations: 100 nM and 1000 nM (sheet 'Samples'), CATDS: 4.4217762618850402E-2; n = 1.
In a further assay the test system is ACVR1. The note with it: read-out: apparent Kd; compound concentrations:100 nM and 1000 nM (sheet 'Samples'); n = 1.
The next assay relates to BCR. The note with it: read-out: apparent Kd; compound concentrations:100 nM and 1000 nM (sheet 'Samples'); n = 1.
For another assay, the system named is BMPR1A. The note with it: read-out: apparent Kd; compound concentrations:100 nM and 1000 nM (sheet 'Samples'); n = 1.
The subject of a further assay is CSNK2A1;CSNK2A3. The note with it: read-out: apparent Kd; compound concentrations:100 nM and 1000 nM (sheet 'Samples'); n = 1.
The test system of another assay is CSNK2A2. The note with it: read-out: apparent Kd; compound concentrations:100 nM and 1000 nM (sheet 'Samples'); n = 1.
The subject of another assay is GSK3A. The note with it: read-out: apparent Kd; compound concentrations:100 nM and 1000 nM (sheet 'Samples'); n = 1.
Another assay concerns GSK3B. The settings on record: read-out: apparent Kd; compound concentrations:100 nM and 1000 nM (sheet 'Samples'); n = 1.
In the next assay the test system is JAK2. The settings on record: read-out: apparent Kd; compound concentrations:100 nM and 1000 nM (sheet 'Samples'); n = 1.
The next assay has as its system TAOK1. The settings on record: read-out: apparent Kd; compound concentrations:100 nM and 1000 nM (sheet 'Samples'); n = 1.
For a further assay, the system named is TNIK. The settings on record: read-out: apparent Kd; compound concentrations:100 nM and 1000 nM (sheet 'Samples'); n = 1.
For a further assay, the system named is ADCK1. The note with it: read-out: apparent Kd; compound concentrations:100 nM and 1000 nM (sheet 'Samples'); n = 1.
The subject of a further assay is PIK3CA. The settings on record: read-out: apparent Kd; compound concentrations:100 nM and 1000 nM (sheet 'Samples'); n = 1.
The subject of the next assay is PIK3CD. The settings on record: read-out: apparent Kd; compound concentrations:100 nM and 1000 nM (sheet 'Samples'); n = 1.
Another assay concerns PKN1. The note with it: read-out: apparent Kd; compound concentrations:100 nM and 1000 nM (sheet 'Samples'); n = 1.
The subject of another assay is PKN2. The note with it: read-out: apparent Kd; compound concentrations:100 nM and 1000 nM (sheet 'Samples'); n = 1.
In the next assay the test system is RAB5C. The note with it: read-out: apparent Kd; compound concentrations:100 nM and 1000 nM (sheet 'Samples'); n = 1.
Another assay has as its system TTN. The note with it: read-out: apparent Kd; compound concentrations:100 nM and 1000 nM (sheet 'Samples'); n = 1.
The next assay deals with ADRBK1. The settings on record: read-out: apparent Kd; compound concentrations:100 nM and 1000 nM (sheet 'Samples'); n = 1.
In another assay the test system is AKT1. The note with it: read-out: apparent Kd; compound concentrations:100 nM and 1000 nM (sheet 'Samples'); n = 1.
The subject of another assay is AKT2. The settings on record: read-out: apparent Kd; compound concentrations:100 nM and 1000 nM (sheet 'Samples'); n = 1.
A further assay relates to CDC42BPG. The settings on record: read-out: apparent Kd; compound concentrations:100 nM and 1000 nM (sheet 'Samples'); n = 1.
A further assay concerns CDK6. The settings on record: read-out: apparent Kd; compound concentrations:100 nM and 1000 nM (sheet 'Samples'); n = 1.
A further assay relates to NQO1. The settings on record: read-out: apparent Kd; compound concentrations:100 nM and 1000 nM (sheet 'Samples'); n = 1.
The subject of a further assay is PYGL. The settings on record: read-out: apparent Kd; compound concentrations:100 nM and 1000 nM (sheet 'Samples'); n = 1.
The subject of a further assay is RIOK2. The note with it: read-out: apparent Kd; compound concentrations:100 nM and 1000 nM (sheet 'Samples'); n = 1.
Another assay relates to TP53RK. The note with it: read-out: apparent Kd; compound concentrations:100 nM and 1000 nM (sheet 'Samples'); n = 1.
For a further assay, the system named is CDC42. The settings on record: read-out: apparent Kd; compound concentrations:100 nM and 1000 nM (sheet 'Samples'); n = 1.
Where [1] appears, read: compound concentrations:100 nM and 1000 nM (sheet 'Samples').

`Cc1ccc2c(-c3ccnc(Nc4ccccc4)n3)c(-c3ccc(F)cc3)nn2n1` [GW833373X]: the potency estimated from few doses in the assay with ACVR1B is 193 nM; in the assay on ACVR2B (compound concentrations: 100 nM and 1000 nM (sheet 'Samples'), CATDS: 4.1971231951758399E-2) it was 1090 nM; in the assay with CSNK1A1, 1640 nM; in the assay with CSNK1D, 418 nM; in the assay on CSNK1E, 1190 nM; in the assay with DDR1, 543 nM. Moreover, the potency estimated from few doses is 1050 nM with DDR2; 56.5 nM with GAK (compound concentrations: 100 nM and 1000 nM (sheet 'Samples'), CATDS: 0.17328918321310699); 87.1 nM with MAPK10; 106 nM with MAPK14; 1800 nM in the assay with MAPK8; 105 nM with MAPK9. Also, the potency estimated from few doses was 132 nM with MAPKAPK2; 1840 nM in the assay on PKN3; 511 nM in the assay with PRKD2; 906 nM with PRKD3; 520 nM with RIPK2; 909 nM in the assay on TGFBR1.
In the case of `COc1cccc(-n2ncc3c(N/N=C/c4ccncc4)ncnc32)c1` [GW784752X], the potency estimated from few doses in the assay with ACVR1 was 119 nM; in the assay with BCR, 641 nM; with BMPR1A it was 1130 nM; in the assay on CSNK2A1;CSNK2A3, 882 nM; with CSNK2A2, 252 nM; in the assay with GSK3A, 47.2 nM. The potency estimated from few doses with GSK3B is 75.6 nM; in the assay on JAK2, 603 nM.
Regarding `Nc1nc(-c2ccccn2)c(-c2ccnc3ccccc23)s1` [GW548057X], the potency estimated from few doses in the assay on ACVR2B (setting [1]) was 1790 nM; with TAOK1, 1700 nM.
Regarding `c1ccc(-c2n[nH]cc2-c2ccnc3ccccc23)nc1` [GW271431X], the potency estimated from few doses in the assay on ACVR2B (setting [1]) was 555 nM; in the assay on GAK (setting [1]) it was 465 nM; in the assay on TNIK, 1380 nM.
In the case of `Cl.Cl.c1ccc(-c2cc3ccncc3cc2OC2CCNCC2)cc1.c1ccc(-c2cc3ccncc3cc2OC2CCNCC2)cc1` [GSK1122999D], the potency estimated from few doses in the assay with ADCK1 is 1280 nM; in the assay on PIK3CA it was 287 nM; in the assay on PIK3CD, 179 nM; with PKN1 it was 2030 nM; with PKN2, 2040 nM; in the assay with RAB5C it was 1190 nM. Besides, the potency estimated from few doses with TTN is 886 nM.
On to `COc1ccccc1-c1cc(/C=C2\C(=O)Nc3ncc(Br)cc32)cc(Br)c1O` [GW442130X], for which the potency estimated from few doses in the assay on ADRBK1 was 1960 nM; with AKT1, 1540 nM; in the assay on AKT2, 1120 nM; in the assay on CDC42BPG, 453 nM; with CDK6 it was 1940 nM; in the assay on NQO1 it was 1260 nM. In addition, the potency estimated from few doses with PYGL was 1840 nM; in the assay with RIOK2, 1450 nM; in the assay with TP53RK, 1740 nM.
Take `Cl.NC(=O)c1ccc(-c2nc(-c3ccccn3)c(-c3ccc4c(c3)OCO4)[nH]2)cc1` [SB-431542-A]: in the assay on CDC42, the potency estimated from few doses is 731 nM.
